# According to PubChem BioAssay:
# Where “and” joins values, the source holds several entries; their conditions need not be identical. Equal entries are not always repeated. Calls of active or inactive are those of the source. Unless noted, how the calls were made is not given here.
# Key:
# [1] = tested on: Wnt5a (protein binding on small-molecule microarray); test: Wnt5a binders on small-molecule microarray, primary screen, biophysical, 635/667 nm fluorescence (AID 1142); settings: 635 nm fluorescence, higher = more signal;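 further: fluorescence read at 667 nm with signal to noise per printed feature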
# [2] = cell viability in Huh7 cells, primary screen, cytotoxicity control for HCV replication inhibitor project, CellTiter-Glo luminescence, basal, 48 h (AID 1143); settings: Huh7 HCV replicon, higher = more signal, called active from +8 up or from −8 down;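 further: Huh7 hepatoma cells carrying a hepatitis C replication reporter with no stimulus; test concentration not given here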
# [3] = P. aeruginosa biofilm formation inhibitors, primary screen, PAO1 strain, BacTiter-Glo luminescence, LB-PBS (AID 1144); settings: 12 h, higher = more signal
# [4] = CREB reporter modulators without forskolin, primary screen, cell-based, PC12, CRE-LacZ reporter, unstimulated (AID 1145); settings: no forskolin, luminescence, 4.5 h, higher = more signal, called active from +8 up or from −8 down
# [5] = CREB reporter modulators under forskolin, primary screen, cell-based, PC12, CRE-LacZ reporter, forskolin-stimulated (AID 1146); settings: luminescence, 4.5 h, higher = more signal, called active from +8 up or from −8 down;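 further: PC12 cells with 6xCRE LacZ reporter stimulated by forskolin 10 µM; beta-galactosidase reporter signal reflecting CREB driven transcription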
# [6] = target: Streptavidin (Streptomyces avidinii) (UniProt P22629); test: streptavidin binders on small-molecule microarray, primary screen, artefact control for SMM compound annotation, biophysical, 635/667 nm fluorescence (AID 1147); settings: streptavidin binding, higher = more signal;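 further: signal reflects streptavidin binding to arrayed compounds as a control protein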
# Chain of Streptavidin (Streptomyces avidinii) (P22629 whole entry, looked up): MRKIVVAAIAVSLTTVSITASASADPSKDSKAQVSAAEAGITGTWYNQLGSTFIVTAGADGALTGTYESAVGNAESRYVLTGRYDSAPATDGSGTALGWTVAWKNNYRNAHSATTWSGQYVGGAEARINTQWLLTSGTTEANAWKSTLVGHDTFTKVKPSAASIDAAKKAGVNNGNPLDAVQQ
# [7] = small-molecule binders of probe aInhba, primary screen, biochemical, small-molecule microarray, 635/667 nm fluorescence (AID 1148); settings: higher = more signal;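 further: score merges 667nm spot fluorescence with signal-to-noise for antibody binding to printed compounds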
# [8] = target: Torsin-1A (Homo sapiens) (UniProt O14656); test: torsin A binders from cell lysate, primary screen, small-molecule microarray, wild-type, 635/667 nm (AID 1149); settings: COS7 hTOR1A-WT lysate, 635 nm fluorescence, higher = more signal
# Chain of Torsin-1A (Homo sapiens) (O14656 whole entry, looked up): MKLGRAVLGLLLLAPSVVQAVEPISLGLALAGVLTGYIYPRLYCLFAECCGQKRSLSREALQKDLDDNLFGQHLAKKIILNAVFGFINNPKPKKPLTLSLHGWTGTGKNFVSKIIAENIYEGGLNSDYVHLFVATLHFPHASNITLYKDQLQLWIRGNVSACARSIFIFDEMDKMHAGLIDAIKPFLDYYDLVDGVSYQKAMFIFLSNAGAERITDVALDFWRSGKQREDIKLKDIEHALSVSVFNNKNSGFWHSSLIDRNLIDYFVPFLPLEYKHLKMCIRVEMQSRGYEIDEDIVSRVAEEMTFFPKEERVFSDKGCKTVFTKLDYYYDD
# [9] = target: Torsin-1A (Homo sapiens) (UniProt O14656); test: small-molecule binders of mutant TOR1A in lysate, primary screen, cell lysate, small-molecule microarray, COS7 lysate, 635/667 nm fluorescence (AID 1150); settings: COS7 hTOR1A mutant lysate, 635 nm fluorescence, higher = more signal;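 further: score pools 667 nm emission and signal to noise measuring lysate protein binding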
# [10] = tested on: Sonic hedgehog protein (Shh); test: small-molecule binders of Shh protein, primary screen, biochemical, small-molecule microarray, 635/667 nm fluorescence (AID 1151); settings: small-molecule microarray binding, 635 nm fluorescence; higher = more signal;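 further: Shh protein binding to compounds spotted on small-molecule microarray slides; score combines spot fluorescence intensity with signal-to-noise across triplicate slides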
# [11] = E. coli DRC41 culture turbidity changes, primary screen, E. coli filamentation inducer project, strain DRC41, OD650, 48 h (AID 1152);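 further: E. coli MC1000 strain DRC41 lacking acrAB efflux pump and sulA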; settings: E. coli DRC41 (acrAB sulA), higher = more signal, called active from +8 up or from −8 down
# [12] = small-molecule binders of probe aLefty1, primary screen, biochemical, small-molecule microarray, 635/667 nm fluorescence (AID 1153); settings: higher = more signal;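 further: score merges spot fluorescence with signal-to-noise ratio from the scanned slide images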
# [13] = PSAC antagonists in infected red cells, primary screen, cell-based, P. falciparum Indochina, OD700, 1 h (AID 1154); settings: P. falciparum Indochina infected RBC osmotic lysis, higher = more signal, called active from +8 up or from −8 down
# [14] = PSAC antagonists in infected red cells, primary screen, cell-based, P. falciparum Indochina, OD700, 2 h (AID 1155);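 further: lysis reports solute entry through the parasite surface anion channel PSAC; channel blockers reduce lysis of infected cells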; settings: P. falciparum Indochina infected erythrocytes, osmotic lysis OD700; higher = more signal, called active from +8 up or from −8 down
# [15] = osmotic lysis modulators in infected erythrocytes, primary screen, PSAC antagonist project, cell-based, P. falciparum Indochina, OD700, 3 h (AID 1156); settings: higher = more signal, called active from +8 up or from −8 down
# [16] = PSAC antagonists in infected red cells, primary screen, cell-based, P. falciparum Indochina, OD700, 18 h (AID 1157); settings: P. falciparum Indochina infected erythrocytes, osmotic lysis OD700, 18 h; higher = more signal, called active from +8 up or from −8 down
# [17] = modulators of S6 phosphorylation in cells, primary screen, cell-based, A549, cytoblot, luminescence, serum-stimulated (AID 1158); settings: A549 phospho-S6 cytoblot, 5 h, higher = more signal;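 further: serum-stimulated A549 lung adenocarcinoma cells; signal is phosphorylated S6 detected by cytoblot immunostaining with HRP secondary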
# [18] = target: NADPH oxidase 2 (Homo sapiens) (UniProt P04839); test: NOX2-dependent H2O2 signal modulators, primary screen, NOX inhibitor project, cell-based, HEK293-NOX2, PMA-stimulated, Amplex Red fluorescence (AID 1159); settings: 45 min, higher = more signal, called active from +8 up or from −8 down; further: test concentration not given here
# Chain of NADPH oxidase 2 (Homo sapiens) (P04839 whole entry, looked up): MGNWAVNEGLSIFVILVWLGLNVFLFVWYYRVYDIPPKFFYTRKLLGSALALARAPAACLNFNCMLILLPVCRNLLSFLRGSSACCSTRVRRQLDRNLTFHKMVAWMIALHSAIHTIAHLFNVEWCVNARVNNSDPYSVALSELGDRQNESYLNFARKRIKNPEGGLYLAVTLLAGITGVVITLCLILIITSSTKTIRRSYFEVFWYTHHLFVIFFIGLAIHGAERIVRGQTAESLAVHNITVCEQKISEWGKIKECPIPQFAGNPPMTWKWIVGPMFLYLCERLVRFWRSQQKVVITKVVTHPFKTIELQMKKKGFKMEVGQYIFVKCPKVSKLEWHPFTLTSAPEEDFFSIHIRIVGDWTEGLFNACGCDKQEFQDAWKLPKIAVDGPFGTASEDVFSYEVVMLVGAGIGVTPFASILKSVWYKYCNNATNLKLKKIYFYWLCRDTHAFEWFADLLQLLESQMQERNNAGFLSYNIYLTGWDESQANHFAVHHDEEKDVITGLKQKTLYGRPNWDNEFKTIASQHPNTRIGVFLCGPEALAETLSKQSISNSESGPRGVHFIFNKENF
# [19] = target: NADPH oxidase 4 (Homo sapiens) (UniProt Q9NPH5); test: NOX4-dependent H2O2 signal modulators, primary screen, NOX inhibitor project, cell-based, HEK293-NOX4, tetracycline-induced, Amplex Red fluorescence (AID 1160); settings: 45 min, higher = more signal, called active from +8 up or from −8 down
# Chain of NADPH oxidase 4 (Homo sapiens) (Q9NPH5 whole entry, looked up): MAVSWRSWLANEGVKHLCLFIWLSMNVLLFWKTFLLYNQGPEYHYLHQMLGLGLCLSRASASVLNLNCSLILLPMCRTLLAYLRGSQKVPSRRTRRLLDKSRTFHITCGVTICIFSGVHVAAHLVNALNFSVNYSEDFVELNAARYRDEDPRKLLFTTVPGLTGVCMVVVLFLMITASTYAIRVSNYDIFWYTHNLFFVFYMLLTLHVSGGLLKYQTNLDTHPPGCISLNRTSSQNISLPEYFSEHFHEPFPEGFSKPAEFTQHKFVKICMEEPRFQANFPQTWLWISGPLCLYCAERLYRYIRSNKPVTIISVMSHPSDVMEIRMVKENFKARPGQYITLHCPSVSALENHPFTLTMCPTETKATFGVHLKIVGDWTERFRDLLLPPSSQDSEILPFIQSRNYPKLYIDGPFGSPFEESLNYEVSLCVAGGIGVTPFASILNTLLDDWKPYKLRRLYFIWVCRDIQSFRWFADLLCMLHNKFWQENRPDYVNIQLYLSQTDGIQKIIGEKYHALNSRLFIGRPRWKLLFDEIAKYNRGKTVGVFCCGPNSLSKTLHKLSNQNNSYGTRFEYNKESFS
# [20] = target: NADPH oxidase 5 (Homo sapiens) (UniProt Q96PH1); test: NOX5-dependent H2O2 signal modulators, primary screen, NOX inhibitor project, cell-based, HEK293-NOX5, Amplex Red fluorescence (AID 1161); settings: HEK293-NOX5, ionomycin, 45 min, higher = more signal
# Chain of NADPH oxidase 5 (Homo sapiens) (Q96PH1 whole entry, looked up): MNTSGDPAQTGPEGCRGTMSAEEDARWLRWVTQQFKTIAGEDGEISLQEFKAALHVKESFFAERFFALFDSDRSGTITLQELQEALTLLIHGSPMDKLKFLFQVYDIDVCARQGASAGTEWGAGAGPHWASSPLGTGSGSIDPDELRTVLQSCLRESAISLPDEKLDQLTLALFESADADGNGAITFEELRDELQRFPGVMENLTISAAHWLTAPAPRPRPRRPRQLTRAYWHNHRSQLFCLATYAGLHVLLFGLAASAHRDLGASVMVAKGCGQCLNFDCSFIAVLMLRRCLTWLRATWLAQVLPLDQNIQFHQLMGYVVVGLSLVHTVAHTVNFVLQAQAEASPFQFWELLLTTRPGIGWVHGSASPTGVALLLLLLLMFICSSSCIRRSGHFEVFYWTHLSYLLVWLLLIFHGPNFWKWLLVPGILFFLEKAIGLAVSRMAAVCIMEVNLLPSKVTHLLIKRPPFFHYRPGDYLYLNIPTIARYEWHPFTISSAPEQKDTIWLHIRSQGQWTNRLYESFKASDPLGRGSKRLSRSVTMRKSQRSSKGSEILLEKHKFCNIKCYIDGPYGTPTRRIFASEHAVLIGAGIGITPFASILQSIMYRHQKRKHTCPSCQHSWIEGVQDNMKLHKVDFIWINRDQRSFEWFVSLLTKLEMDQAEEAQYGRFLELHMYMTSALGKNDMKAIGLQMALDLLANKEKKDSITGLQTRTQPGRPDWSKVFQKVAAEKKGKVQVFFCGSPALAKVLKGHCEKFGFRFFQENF
SMILES,composite z-score [1],z-score [2],z-score [3],z-score [4],z-score [5],composite z-score [6],composite z-score [7],composite z-score [8],composite z-score [9],composite z-score [10],z-score [11],composite z-score [12],z-score [13],z-score [14],z-score [15],z-score [16],z-score [17],z-score [18],z-score [19],z-score [20]
CCOC(=O)[C@@H]1CC2O[C@]23C[C@@H]1C(=O)N1CCC[C@@H]1[C@H]3O[Si](C)(C)C(C)(C)C (stereo not given in full),0.187 and -0.0017,-1.17 (inactive) and 0.553 (inactive),-0.377 (inactive) and 0.487 (inactive),-1.23 (inactive) and -0.414 (inactive),-0.217 (inactive) and 1.42 (inactive),-0.468 and -0.0735,-0.105 and 0.651,-0.36 and -0.384,-0.855 and -0.032,0.361 and 1.05,-1.1 (inactive) and -0.757 (inactive),-0.229 and -0.255,0.827 (inactive) and -0.309 (inactive),-0.168 (inactive) and 0.0095 (inactive),-0.03 (inactive) and -0.708 (inactive),0.134 (inactive) and -0.162 (inactive),-0.111 and -0.206,0.937 (inactive) and 0.661 (inactive),0.147 (inactive) and 5.07 (inactive),-2.39 and -0.882
C[N+](C)(C)CCCCCCNC(=O)[C@H]1C[C@H]2C(=O)N[C@@H](CCCC[N+](C)(C)C)C(=O)N2[C@H]1c1cccc(OCCO)c1,0.138 and 0.215,-0.153 (inactive) and 0.0096 (inactive),-0.454 (inactive) and 0.221 (inactive),-0.532 (inactive) and -1.09 (inactive),0.323 (inactive) and -0.622 (inactive),-0.621 and 0.0935,0.298 and 0.135,0.765 and 1.27,1.11 and 0.354,1.98 and 1.79,1.06 (inactive) and -0.391 (inactive),0.212 and 1.06,3.2 (inactive) and 3.03 (inactive),1.03 (inactive) and 1.07 (inactive),0.0478 (inactive) and -2.4 (inactive),0.448 (inactive) and 0.301 (inactive),-0.0981 and -0.617,-0.142 (inactive) and -0.0849 (inactive),0.566 (inactive) and 0.746 (inactive),0.749 and 0.86
COC(=O)C1=C(C)N(Cc2ccccc2)C2=C3C(=O)CCC[C@@H]3[C@@](O)(C(=O)OC)C(=O)N2[C@@H]1c1ccccc1,-0.0849 and 0.288,-0.5 (inactive) and -1.53 (inactive),0.311 (inactive),1.65 (inactive) and 1.38 (inactive),0.703 (inactive) and -1.7 (inactive),0.14 and -0.503,0.155 and -0.0762,0.555 and -0.0343,0.844 and 0.0578,0.544 and 0.586,0.941 (inactive) and 1.15 (inactive),-0.0275 and 0.106,-0.0542 (inactive) and 0.644 (inactive),0.23 (inactive) and -0.736 (inactive),-0.689 (inactive) and 0.924 (inactive),0.249 (inactive) and -0.767 (inactive),-0.0885 and 0.778,1.08 (inactive) and -0.368 (inactive),-0.0562 (inactive) and 0.13 (inactive),-0.0435 and -0.704
C=CCN(C(=O)C(c1cccs1)N(CCOCCO)C(=O)/C=C\C(=O)O)C(C)(C)C (stereo not given),-0.775 and -0.776,-0.199 (inactive) and -0.0585 (inactive),-1.2 (inactive) and -0.384 (inactive),1.42 (inactive) and 0.191 (inactive),0.005 (inactive) and -0.599 (inactive),-1.89 and -1.22,-0.251 and -0.176,-1.26 and -0.984,-1.79 and -2.02,-1.27 and -0.703,1.56 (inactive) and 0.971 (inactive),-0.371 and -0.355,-1.2 (inactive) and -1.15 (inactive),-0.172 (inactive) and -0.307 (inactive),0.0342 (inactive) and -0.837 (inactive),0.011 (inactive) and -0.113 (inactive),0.234 and 0.15,-0.302 (inactive) and -0.0837 (inactive),-0.904 (inactive) and -0.857 (inactive),0.0514 and 0.0449
O=c1n(-c2ccccc2)c(=O)n2n1CC[C@@H]1C(=NOC[C@@H](O)COCc3ccco3)[C@H]3O[C@H]3[C@@H](O)[C@@H]12,0.0145 and -0.152,-2.38 (inactive) and 1.16 (inactive),-0.58 (inactive) and 0.962 (inactive),0.875 (inactive) and -0.227 (inactive),-0.218 (inactive) and 0.761 (inactive),0.312 and 0.0894,-0.0963 and -0.0407,0.716 and 0.965,0.289 and 0.457,1.7 and 0.769,-1.09 (inactive) and -0.282 (inactive),-0.0464 and -0.0626,1.17 (inactive) and 0.288 (inactive),-0.603 (inactive) and 0.191 (inactive),1.74 (inactive) and 0.238 (inactive),-2.3 (inactive) and 0.0983 (inactive),0.473 and -0.975,1.06 (inactive) and 0.176 (inactive),0.113 (inactive) and -2.01 (inactive),1.33 and -0.41
CN1C(=O)C2CC=C([C@H]3Oc4ccccc4S(=O)(=O)N4CCC[C@@H]34)CC2C1=O (stereo not given in full),-0.0808 and 0.53,0.0836 (inactive) and -0.243 (inactive),-0.129 (inactive) and -0.419 (inactive),-1.32 (inactive) and -0.327 (inactive),0.123 (inactive) and 0.707 (inactive),-0.0329 and -0.212,-0.0963 and -0.0874,-0.0871 and -0.296,0.075 and -0.165,-0.306 and -0.272,-0.92 (inactive) and -0.225 (inactive),-0.186 and -0.193,0.35 (inactive) and 0.829 (inactive),0.542 (inactive) and 0.41 (inactive),-0.0363 (inactive) and 0.15 (inactive),0.354 (inactive) and 0.133 (inactive),-0.395 and -0.53,0.514 (inactive) and -0.289 (inactive),-1.36 (inactive) and -1.47 (inactive),-1.31 and -1.46
